# Sampled rows, rich in hits. Any-hit rate of the full collection: about 2.9%.
# PLCg1 inh = PLC-gamma1 enzyme inhibitors, primary screen, biochemical, fluorescence, purified enzyme. 1-phosphatidylinositol 4,5-bisphosphate phosphodiesterase gamma-1 (Homo sapiens), P19174. inhibition, % at 12.2 µM. fluorogenic substrate. 370,000 compounds, 0.84% hits; in the data active means inhibition above about 9.5%
# KLK7 zymogen act = proKLK7 zymogen activators, primary screen, biochemical, fluorescence intensity. Kallikrein-7 (Homo sapiens), P49862. purified proKLK7, EDANS-DABCYL substrate fluorescence; 100% is mature enzyme control, 0% vehicle. activation, % at 7 µM. 370,000 compounds, 0.9% hits;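 active means activation above the mean of all tested compounds plus 3 SD, computed per campaign excluding outliers beyond control limits, cut at about 13% in these data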
# PLC-beta3 inh = human PLC-beta3 inhibitors, primary screen, biochemical, fluorescence | 1-phosphatidylinositol 4,5-bisphosphate phosphodiesterase beta-3 (Homo sapiens), Q01970 | Purified PLC-beta3, fluorogenic substrate | inhibition, % at 12.2 µM | 370,000 compounds, 0.18% hits; in the data active means inhibition above about 11%;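 further: 0% = median of compound wells on plate and 100% = full blocker control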
# ADAM17 inh = ADAM17 inhibitors, primary screen, biochemical, QFRET; inhibition, % at 6.95 µM; Disintegrin and metalloproteinase domain-containing protein 17 (Homo sapiens), P78536; 370,000 compounds, 0.83% hits; recombinant ADAM17, EDANS/DABCYL FRET peptide cleavage;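 active means inhibition above the mean of compounds lying between control limits plus 3 SD, set per campaign, cut at about 8.5% in these data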;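 further: 0% = DMSO-only wells as the low control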
# ADAM10 inh = human ADAM10 inhibitors, primary screen, biochemical, QFRET, HTS | Disintegrin and metalloproteinase domain-containing protein 10 (Homo sapiens), O14672 | recombinant ADAM10, EDANS/DABCYL FRET peptide cleavage, 3 h | inhibition, % at 7 µM | 370,000 compounds, 0.62% hits | AID 720582, 2013;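 active means inhibition above a per-campaign cutoff equal to the mean of compounds falling between control-based bounds plus 3 SD, cut at about 20% in these data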;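 further: 0% = DMSO wells while the 100% control is not disclosed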
# Target sequence (O14672 214-748 limits assumed): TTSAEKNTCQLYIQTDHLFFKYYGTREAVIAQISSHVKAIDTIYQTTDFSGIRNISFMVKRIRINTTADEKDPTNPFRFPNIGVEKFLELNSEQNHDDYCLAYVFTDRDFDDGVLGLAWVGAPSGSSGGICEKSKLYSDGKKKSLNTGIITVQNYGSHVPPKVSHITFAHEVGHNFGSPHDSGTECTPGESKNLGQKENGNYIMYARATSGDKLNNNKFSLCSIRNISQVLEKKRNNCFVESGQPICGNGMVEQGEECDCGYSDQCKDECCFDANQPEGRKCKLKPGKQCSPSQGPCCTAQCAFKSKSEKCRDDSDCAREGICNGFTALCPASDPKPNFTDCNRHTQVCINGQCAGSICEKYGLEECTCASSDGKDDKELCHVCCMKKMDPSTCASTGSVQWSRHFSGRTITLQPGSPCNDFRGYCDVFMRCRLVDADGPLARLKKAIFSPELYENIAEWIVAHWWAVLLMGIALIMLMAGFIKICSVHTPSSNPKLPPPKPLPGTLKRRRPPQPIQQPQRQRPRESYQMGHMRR
# ADAM10 ctr = ADAM10 inhibitors, counter-screen for ADAM17 exosite inhibitor project, biochemical, FRET, human ADAM10 | 2,900 compounds, 47% hits | inhibition, % at 6.95 µM | AID 743256, 2014 | recombinant ADAM10, EDANS/DABCYL FRET peptide cleavage, 3 h | shares compounds with ADAM17 inh;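 active means mean inhibition over the triplicate runs exceeds the activity threshold set in the earlier primary screen, cut at about 20% in these data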;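 further: 0% = DMSO wells and 100% = marimastat wells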
# ADAM17 confirm = ADAM17 inhibitors, hit retest, confirmation, biochemical, QFRET peptide cleavage; shares compounds with ADAM17 inh; recombinant ADAM17, EDANS/DABCYL QFRET peptide cleavage; inhibition, % at 6.95 µM; 2,900 compounds, 65% hits; AID 743257, 2014;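 active means mean inhibition across replicates above the hit cutoff set in the primary screen, cut at about 8.5% in these data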;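 further: 0% = DMSO wells and 100% = marimastat wells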
# An asterisk follows results filed as active; i = inactive; nt = no result shown.
SMILES,PLCg1 inh,KLK7 zymogen act,PLC-beta3 inh,ADAM17 inh,ADAM10 inh,ADAM10 ctr,ADAM17 confirm
Cc1ccc(S(=O)(=O)C(C#N)c2nc3ccccc3nc2OCCO)cc1 (stereo not drawn),-37,-2,-56,-1,5,nt,nt
CCc1nc2ccc(C(=O)Nc3ccc4c(c3)OCC(=O)N4)cn2c1N(CC)Cc1cccc(Br)c1,-60,-5,-85,9.1*,14,16,12*
Cc1nn(-c2ccccc2)c(C)c1/C=N/NC(=O)c1[nH][nH]c(=O)c1C,0,0,0,-2,-7,nt,nt
C=CCN(Cc1ccc(OC)cc1OC)C(C#CCCCC)c1ccccc1 (stereo not drawn),-1,nt,4,1,4,nt,nt
N#CCOc1ccccc1CNC[C@H]1O[C@@H](n2cnc(C(N)=O)n2)[C@H](O)[C@@H]1O,4,0,2,9.7*,3,15,7
COc1ccc(C(O)c2nc(-c3cccc(C(F)(F)F)c3)cs2)cc1 (stereo not drawn),5,0,-4,13*,9,27*,13*
Cn1cc(CC(=O)Nc2ccc(Oc3cccnc3)cc2)c2ccccc21,-3,1,-4,-2,-6,nt,nt
O=C(NC1=NCCS1)c1cc(-c2cccc(Br)c2)nc2ccccc12,0,-1,0,9.1*,15,14,9.3*
CCN(CC)c1ccc(S(=O)(=O)N2CCOCC2)cc1NC(=O)COC(=O)/C=C/c1ccccc1,7,0,-3,8.8*,11,14,11*
C/C(=N\NC(=S)NCCc1ccccc1)c1cccc(Br)c1,-1,0,0,-2,9,nt,nt
S=C(NCc1ccc(Cl)cc1)Nc1ccccc1,2,0,0,4,-1,nt,nt
CC(=O)Nc1ccc(S(=O)(=O)NCCSCc2cccc(Cl)c2)cc1,7,0,2,8.9*,15,6,5
Cc1ccc(S(=O)(=O)N2CCCc3cc(NC(=O)c4c(F)cccc4F)ccc32)cc1,0,1,-8,12*,17,27*,14*
CCn1cc(C(=O)N2CCc3ccccc32)c(=O)c2cc(S(=O)(=O)N3CCOCC3)ccc21,-2,0,1,1,-4,nt,nt
O=C(/C=C/c1ccccc1)NC(NC(=S)Nc1cccc(Cl)c1)C(Cl)(Cl)Cl (stereo not drawn),-1,0,0,-2,-2,nt,nt
CCOC(=O)[C@]12CCC=C1N(Cc1cccc3ccccc13)C(=O)[C@H](CC(=O)NCc1cccs1)C2,-1,0,0,11*,13,20*,12*
O=C(CN1c2ccccc2Sc2ccccc21)NNC(=O)Nc1cccc(Cl)c1,-1,-1,-3,8.8*,-2,10,8.9*
O=C(CCNC(=O)c1ccc(Cl)cc1)NCCC1=CCCCC1,8,1,2,8.7*,4,14,9.2*
COc1cc(C)c2c(c1C=O)Oc1c(c(C)c(O)c3c1C(O)OC3=O)OC2=O (stereo not drawn),-2,1,-127,39*,6,6,6
NC(=O)C1CCN(c2ncc(Br)cn2)CC1,-5,nt,-4,-4,-20,nt,nt
OC[C@@H]1[C@@H](c2ccc(F)cc2)C(c2ccccc2)=NN1c1ccccc1,i,-93,i,i,i,nt,nt
CC1(Cc2ccc(OC(F)(F)F)cc2)C(=O)Nc2ccc(OC(F)(F)F)cc21 (stereo not drawn),-2,0,1,11*,18,51*,25*
COc1ccc(CCN(C(=O)C(F)(F)F)C(C(=O)NC2CCCCC2)c2cccs2)cc1 (stereo not drawn),0,0,1,3,8,nt,nt
O=C(OC(C(=O)Nc1cc(Cl)cc(Cl)c1)c1ccccc1)C1=COCCO1 (stereo not drawn),2,0,1,9.8*,14,31*,15*
CC(C)N(Cc1c(O)ccc2c(=O)c(-c3ccc(Cl)cc3)coc12)C(C)C,-221,-2,-267,-59,-153,nt,nt
SMILES,PLCg1 inh,KLK7 zymogen act,PLC-beta3 inh,ADAM17 inh,ADAM10 inh,ADAM10 ctr,ADAM17 confirm
CCC(=O)N1CCc2cc(Br)cc(S(=O)(=O)N(C)c3ccc(OC)cc3OC)c21,6,0,0,10*,16,7,0
O=C(NCc1ccco1)c1cccc(-c2ccc3nccn3c2)c1,3,0,-19,-8,-29,nt,nt
C#CCN1CC(N(C)CCOC(=O)c2ccc([N+](=O)[O-])cc2)CS1(=O)=O (stereo not drawn),4,0,4,4,9,nt,nt
CN1OC[C@@H]2CN(C(=O)c3ccc(C#N)cc3)[C@H](c3cccc(Br)c3)C[C@@H]21,2,0,4,-2,-2,nt,nt
Cc1cc(C)cc(NC(=O)c2ccc([N+](=O)[O-])o2)c1,0,0,0,1,-1,nt,nt
COC(=O)[C@H](C(C)C)N(CCCc1cn(CC2CCCCC2)nn1)S(=O)(=O)c1ccc(F)cc1Br,6,0,6,11*,11,26*,14*
CCCC#Cc1ccc2c(c1)O[C@H](CN(C)S(=O)(=O)c1cccc(OC)c1)[C@H](C)CN([C@H](C)CO)S2(=O)=O,0,1,1,9.6*,12,25*,13*
COc1cccc(NC(=O)CC2S/C(=N\S(=O)(=O)c3ccccc3)N(c3ccccc3)C2=O)c1 (stereo not drawn),0,0,-4,10*,16,15,9.8*
O=c1c(-c2ccnn2-c2ccc(F)cc2)cnc2n1CCS2,-1,-1,0,-2,0,nt,nt
CCCn1c(C)cc(C(=O)COC(=O)c2cc(S(=O)(=O)NCC(C)C)c(Cl)cc2Cl)c1C,7,1,4,10*,15,20*,9.7*
Cc1ccc(S(=O)(=O)c2cn(C)c3cc(N4CCN(C)CC4)c(F)cc3c2=O)c(C)c1,-58,7,-84,-81,-256,nt,nt
O=C(c1cnn2c(C(F)(F)F)cc(-c3cccs3)nc12)N1CCN(Cc2ccccc2)CC1,-69,-6,-94,-13,-25,nt,nt
Cc1ccccc1NC(=S)/C(=C(\[O-])c1cc(C)n(Cc2ccccc2Cl)c1C)[n+]1ccccc1,-17,-1,-26,12*,14,24*,9.4*

# Compound activity (PubChem)
